Experimental data published in PubChem BioAssay (EPA / NIEHS).
Inconclusive results are not listed. Activity calls are given as the source filed them. Rule for the calls, unless noted: active = hit-call score of the fitted dose curve at least 0.9, where 1 is the maximum; inconclusive = response in the unintended direction; inactive = score below 0.9.

Legend:
[1] = molecular target: Cellular tumor antigen p53 (Homo sapiens) (UniProt P04637); assay: TOX21_p53_BLA_p2_ratio: Tox21 HCT-116 p53 Agonism Beta-lactamase Assay, Ratio, Phase 2 (AID 2283592)
Sequence of Cellular tumor antigen p53 (Homo sapiens) (P04637 whole entry, looked up): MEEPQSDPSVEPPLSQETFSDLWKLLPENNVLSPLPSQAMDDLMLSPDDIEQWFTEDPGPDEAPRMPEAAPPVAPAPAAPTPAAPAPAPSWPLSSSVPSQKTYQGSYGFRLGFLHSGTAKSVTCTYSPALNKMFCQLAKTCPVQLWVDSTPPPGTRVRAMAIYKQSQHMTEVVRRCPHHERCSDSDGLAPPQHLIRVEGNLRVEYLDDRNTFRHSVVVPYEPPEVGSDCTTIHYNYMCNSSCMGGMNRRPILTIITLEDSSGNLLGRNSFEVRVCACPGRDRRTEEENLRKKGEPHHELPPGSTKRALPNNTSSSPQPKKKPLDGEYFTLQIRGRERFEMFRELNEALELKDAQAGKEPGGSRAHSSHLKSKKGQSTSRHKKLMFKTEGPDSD
Method in brief: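 HCT116 p53-bla; 4000 cells/well; 5 h pre-incubation; cpd in DMSO, 217-fold dilution; 16 h 37C/5% CO2; CCF4-AM 2 h RT; Ex 405, Em 460/530 ratio; DMSO = baseline; positive fitting direction.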

[2] = TOX21_p53_BLA_p3_viability: Viability Assessment in the Tox21 HCT-116 p53 Agonism Beta-lactamase Assay, Phase 3 (AID 2283593);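 note: cells exposed to compound for 16 h before reading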
Method in brief: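 HCT-116 cells (4000/well) rested 5 h at 37C, then got DMSO compounds by pin tool (217-fold dilution) for 16 h at 37C, 5% CO2. After the bla read, CellTiter-Glo was added and luminescence read at 30 min, room temperature.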

[3] = molecular target: Cellular tumor antigen p53 (Homo sapiens) (UniProt P04637); assay: TOX21_p53_BLA_p3_ratio: Tox21 HCT-116 p53 Agonism Beta-lactamase Assay, Ratio, Phase 3 (AID 2283596)
Method in brief: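 HCT116 p53-bla cells (4000/well) given compound in DMSO (217-fold dilution) after 5 h, incubated 16 h at 37C. CCF4-AM substrate 2 h at room temperature; 460/530 nm emission ratio, gain fitted against DMSO.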

[4] = TOX21_p53_BLA_p4_viability: Viability Assessment in the Tox21 HCT-116 p53 Agonism Beta-lactamase Assay, Phase 4 (AID 2283597);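 note: hits lower the luminescence signal meaning cytotoxicity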
Method in brief: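 Cells plated, 5 h pre-incubation; DMSO compounds pinned (217-fold dilution); 16 h, 37C/5% CO2; CCF4-AM 2 h RT; CellTiter-Glo 30 min RT; luminescence read.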

[5] = molecular target: Cellular tumor antigen p53 (Homo sapiens) (UniProt P04637); assay: TOX21_p53_BLA_p5_ratio: Tox21 HCT-116 p53 Agonism Beta-lactamase Assay, Ratio, Phase 5 (AID 2283599)
Method in brief: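 HCT-116 cells carrying a p53-inducible beta-lactamase reporter were seeded at 4000 cells/well and dosed after 5 h with compound in DMSO (217-fold dilution). After 16 h at 37C, CCF4-AM substrate was added for 2 h, and the 460/530 nm emission ratio was scored as gain-of-signal versus DMSO.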

[6] = TOX21_p53_BLA_p5_viability: Viability Assessment in the Tox21 HCT-116 p53 Agonism Beta-lactamase Assay, Phase 5 (AID 2283600)
Method in brief: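 4000 cells/well; 5 h pre-incubation; DMSO compounds pin-transferred, 217-fold dilution; 16 h, 37C/5% CO2; CCF4-AM 2 h RT; CellTiter-Glo 30 min RT; luminescence.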

[7] = molecular target: Cellular tumor antigen p53 (Homo sapiens) (UniProt P04637); assay: TOX21_p53_BLA_p4_ratio: Tox21 HCT-116 p53 Agonism Beta-lactamase Assay, Ratio, Phase 4 (AID 2283601)
Method in brief: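 HCT116 cells carrying an inducible beta-lactamase reporter were plated at 4000 cells/well, rested 5 h, then exposed to compounds in DMSO (217-fold dilution) for 16 h at 37C. CCF4-AM substrate was loaded 2 h at room temperature; 460/530 nm emission ratio scored gain-of-signal versus DMSO.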

PGR (gene 5241) [8] = molecular target: PGR (gene 5241) (UniProt P06401); assay: TOX21_PR_BLA_Followup_Agonist_ratio: Tox21 HEK293 Progesterone Receptor (PR) Agonism Beta-lactamase Follow-Up Assay, Ratio (AID 2283933)
Sequence of PGR (gene 5241) (P06401 whole entry, looked up): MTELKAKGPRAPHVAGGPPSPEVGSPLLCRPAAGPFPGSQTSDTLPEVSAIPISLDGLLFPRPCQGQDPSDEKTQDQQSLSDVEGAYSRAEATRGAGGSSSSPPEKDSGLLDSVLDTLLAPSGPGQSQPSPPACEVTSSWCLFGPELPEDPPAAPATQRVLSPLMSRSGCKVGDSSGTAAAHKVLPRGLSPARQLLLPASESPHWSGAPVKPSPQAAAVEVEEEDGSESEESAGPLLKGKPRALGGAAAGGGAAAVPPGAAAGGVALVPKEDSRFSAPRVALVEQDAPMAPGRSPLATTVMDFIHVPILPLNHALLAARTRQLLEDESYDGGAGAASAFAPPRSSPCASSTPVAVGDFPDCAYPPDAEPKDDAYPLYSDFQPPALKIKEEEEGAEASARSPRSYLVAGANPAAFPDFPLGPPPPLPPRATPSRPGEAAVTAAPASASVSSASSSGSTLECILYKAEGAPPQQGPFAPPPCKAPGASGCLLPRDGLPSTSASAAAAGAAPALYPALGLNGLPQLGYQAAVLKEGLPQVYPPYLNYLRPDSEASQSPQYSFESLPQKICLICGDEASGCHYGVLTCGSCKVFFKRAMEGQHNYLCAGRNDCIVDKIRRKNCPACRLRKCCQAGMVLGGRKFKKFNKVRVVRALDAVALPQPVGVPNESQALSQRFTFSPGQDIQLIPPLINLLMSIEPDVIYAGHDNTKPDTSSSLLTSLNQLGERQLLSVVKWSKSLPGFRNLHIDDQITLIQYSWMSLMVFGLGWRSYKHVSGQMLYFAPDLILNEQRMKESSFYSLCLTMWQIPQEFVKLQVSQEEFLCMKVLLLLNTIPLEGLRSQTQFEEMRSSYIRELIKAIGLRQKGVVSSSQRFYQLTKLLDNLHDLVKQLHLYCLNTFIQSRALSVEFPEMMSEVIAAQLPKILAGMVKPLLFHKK
Method in brief: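 PR-UAS-bla HEK293T cells in medium with 2% charcoal-stripped FBS were dosed after 6 h plating and incubated 16 h at 37C. LiveBLAzer FRET substrate was added for 2 h at room temperature. Cleaved/uncleaved substrate ratio fitted against DMSO; CellTiter-Glo viability run in the same wells.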

PGR (gene 5241) [9] = molecular target: PGR (gene 5241) (UniProt P06401); assay: TOX21_PR_BLA_Followup_Antagonist_ratio: Tox21 HEK293 Progesterone Receptor (PR) Antagonism Beta-lactamase Follow-Up Assay, Ratio (AID 2283934)
Method in brief: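 PR-UAS-bla HEK293T cells, 3,000/well in 2% charcoal-stripped FBS, given compound plus 1nM R5020 agonist for 16 hr at 37C. Beta-lactamase FRET substrate 2 hours, ratio cleaved/uncleaved fluorescence; viability by CellTiter-Glo in same wells.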

PGR (gene 5241) [10] = molecular target: PGR (gene 5241) (UniProt P06401); assay: TOX21_PR_LUC_Followup_Agonist: Tox21 HEK293 Progesterone Receptor (PR) Agonism Luciferase Follow-Up Assay (AID 2283937; active = hit-call score of the fitted dose curve at least 0.9, where 1 is the maximum; inactive = score below 0.9)
Method in brief: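 HEK293-PR-A-luc cells, conditioned 5 days in 10% charcoal-stripped FBS medium, seeded 3,000/well for 5 h, then compound-treated 16 h at 37C. ONE-Glo luminescence read after 30 min at room temperature; gain of signal versus DMSO.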

PGR (gene 5241) [11] = molecular target: PGR (gene 5241) (UniProt P06401); assay: TOX21_PR_LUC_Followup_Antagonist: Tox21 HEK293 Progesterone Receptor (PR) Antagonism Luciferase Follow-Up Assay (AID 2283938);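 note: curve fitted upward as signal gain over DMSO baseline despite antagonist label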
Method in brief: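 Cells are grown 5 days in charcoal-stripped-FBS assay medium, plated, left 5 h, then dosed with compound and incubated 16 h. ONE-Glo reagent is added and luminescence read after 30 min.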

[12] = TOX21_PR_LUC_Followup_Agonist_viability: Viability Assessment in the Tox21 HEK293 Progesterone Receptor (PR) Agonism Luciferase Follow-Up Assay (AID 2283941);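 note: loss of signal means cytotoxicity so actives lower viability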
Method in brief: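 HEK293-PR-A-luc cells, kept in 10% charcoal-stripped FBS medium, were treated with compounds for 16 h at 37C. Viability read as cellular ATP by luciferase-coupled luminescence; loss of signal indicates cytotoxicity.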

[13] = molecular target: Thyroid hormone receptor alpha (Rattus norvegicus) + Thyroid hormone receptor beta (Rattus norvegicus) (UniProt P18113+P63059); assay: TOX21_TR_LUC_GH3_Antagonist_Followup: Tox21 GH3 Thyroid Hormone Receptor Antagonism Luciferase Follow-Up Assay (AID 2283942)
Method in brief: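 Rat pituitary GH3 cells with a TRα/TRβ-driven luciferase reporter, 5 h attachment, then 15 concentrations (92 uM to 5nM final) plus 1.0 nM T3 agonist, 24 h at 37C/5% CO2. ONE-Glo luminescence; signal change fitted against DMSO baseline.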

THRB (gene 7068) = THRB (gene 7068) (UniProt P10828); assay: TOX21_TRB_COA_Antagonist_Followup_ratio: Tox21 Thyroid Hormone Receptor beta Antagonism through Coactivator Recruitment Follow-Up Assay, Ratio (AID 2283967)
Sequence of THRB (gene 7068) (P10828 whole entry, looked up, the tested form may be a part): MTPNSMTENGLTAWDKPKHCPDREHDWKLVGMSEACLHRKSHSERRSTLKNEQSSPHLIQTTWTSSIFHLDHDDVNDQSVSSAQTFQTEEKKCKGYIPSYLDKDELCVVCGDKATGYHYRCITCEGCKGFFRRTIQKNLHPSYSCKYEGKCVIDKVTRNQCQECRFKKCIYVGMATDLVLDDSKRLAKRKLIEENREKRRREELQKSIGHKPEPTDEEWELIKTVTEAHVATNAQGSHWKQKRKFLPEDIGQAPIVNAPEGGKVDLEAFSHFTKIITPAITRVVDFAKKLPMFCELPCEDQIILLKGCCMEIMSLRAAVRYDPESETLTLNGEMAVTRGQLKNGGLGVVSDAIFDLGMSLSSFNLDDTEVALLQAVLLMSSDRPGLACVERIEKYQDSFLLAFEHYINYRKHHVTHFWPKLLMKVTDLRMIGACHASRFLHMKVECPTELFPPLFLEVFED
Method in brief: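 Cell-free TR-FRET coactivator recruitment with GST-tagged TRβ LBD (5.0 nM) and fluorescein-labeled SRC-2 peptide (200 nM) detected by terbium anti-GST antibody (2 nM). The 520:495 nm emission ratio was normalized to DMSO (0%) and T3 (100%).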

[14] = molecular target: Retinoic acid receptor RXR-alpha (Homo sapiens) (UniProt P19793); assay: TOX21_TR_RXR_BLA_Antagonist_Followup_ratio: Tox21 Thyroid Hormone Receptor beta Retinoid X Receptor alpha (RXRa) Antagonism Beta-lactamase (BLA) Follow-Up Assay, Ratio (AID 2283972)
Sequence of Retinoic acid receptor RXR-alpha (Homo sapiens) (P19793 whole entry, looked up): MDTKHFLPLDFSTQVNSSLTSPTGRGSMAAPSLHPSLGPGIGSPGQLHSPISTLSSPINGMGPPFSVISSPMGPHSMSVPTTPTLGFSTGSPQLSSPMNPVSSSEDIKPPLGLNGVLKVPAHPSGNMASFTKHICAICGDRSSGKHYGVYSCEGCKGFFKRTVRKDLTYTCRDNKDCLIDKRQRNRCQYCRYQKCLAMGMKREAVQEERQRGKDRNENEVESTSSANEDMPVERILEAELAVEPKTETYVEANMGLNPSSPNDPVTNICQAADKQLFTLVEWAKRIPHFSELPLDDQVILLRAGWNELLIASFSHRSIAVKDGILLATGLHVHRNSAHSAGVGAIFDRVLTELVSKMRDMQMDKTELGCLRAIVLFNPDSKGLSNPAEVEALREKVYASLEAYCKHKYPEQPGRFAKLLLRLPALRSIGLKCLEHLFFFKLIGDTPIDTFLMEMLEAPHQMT
Method in brief: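 HEK293T RXRa-bla, 2% charcoal-stripped FBS medium, 16 h compound exposure at 37C, qHTS 11 conc x3. CCF4 FRET ratio ch2/ch1 (460:530), DMSO = baseline, loss-of-signal fit.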

[15] = TOX21_TR_RXR_BLA_Antagonist_Followup_viability: Viability Assessment in the Tox21 Thyroid Hormone Receptor beta Retinoid X Receptor alpha (RXRa) Antagonism Beta-lactamase (BLA) Follow-Up Assay (AID 2283979)
Method in brief: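 RXRa-UAS-bla HEK293T cells seeded 2,500/well in phenol red-free DMEM with 2% charcoal-stripped FBS, attached 5 h, then exposed to compounds at 11 concentrations in triplicate for 16 h at 37C/5% CO2. Viability read by CellTiter-Glo ATP luminescence; bidirectional fit versus DMSO.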

Measured: AC50

Oc1ccc(Cl)c(Cl)c1Cl
inactive: [1] | [2] | [3] | [4] | [5] | [6] | [7]

C=C(Cl)CSC(=S)N(CC)CC
inactive: [1] | [2] | [3] | [5] | [7]

Brc1c(Br)c(Br)c(Br)c(Br)c1Br
inactive: [1] | [2] | [4] | [5] | [6]

C=C(C)CCl
inactive: [1] | [2] | [3] | [5] | [6]

Nc1n[nH]c(N)n1
inactive: [1] | [2] | [3] | [6]

O=C(O)C(Br)CBr (configuration not stated)
inactive: [1] | [2] | [3] | [5] | [7]

Clc1ccc2ccccc2c1
inactive: [1] | [2] | [3] | [5] | [7]

O=C(Cl)c1ccccc1F
inactive: [1] | [2] | [4] | [5] | [6]

CC=CCC#N
inactive: [1] | [2] | [3] | [5] | [7]

N#CSCc1ccccc1
inactive: [2] | [4] | [5] | [7]
active: [1] 80.2 µM | [3] 30.7 µM

CNC(C)Cc1ccccc1 (configuration not stated)
inactive: [1] | [2] | [3] | [5]

CCCN
inactive: [1] | [2] | [3] | [5] | [6] | [7]

Nc1nc(N)nc(N)n1
inactive: [1] | [2] | [3] | [5] | [7]

CC[C@]1(O)CC[C@H]2[C@@H]3CCC4=CCCC[C@@H]4[C@H]3CC[C@@]21C
inactive: [2] | [4] | [6] | PGR (gene 5241) [9] | PGR (gene 5241) [11] | [12] | [13] | THRB (gene 7068) | [15]
active: [1] 3.73 µM | [3] 3.62 µM | [5] 7.06 µM | PGR (gene 5241) [8] 0.686 µM | PGR (gene 5241) [10] 0.0421 µM | [14] 14.3 µM

CC1N=C(N)OC1c1ccccc1 (configuration not stated)
inactive: [1] | [2] | [3] | [6] | [7]
active: [4] 26 µM

CCCCCCCCCCOC(=O)c1ccccc1C(=O)OCCCCCCCCCC
inactive: [1] | [2] | [3] | [5]
